RE007 growth inh: less growth of the S. pombe RE007 Vpr strain | S. pombe RE007 Vpr strain, BacTiter-Glo ATP luminescence, 24 h | Potency, µM (doses to about 92.2 µM), for inactives: top-dose activity change, negative = less growth, usual class: inhibitors | 360,000 tested, 0.21% active; active means well fitted falling curve with a large enough effect; inconclusive means small, poorly fitted or top-dose-only effect; inactive means no such curve, though single readings can be large or run the other way; further: nearly all actives have a fitted effect of over 50% in size
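Fission yeast RE007 carrying one integrated HIV-1 vpr copy, seeded at OD 0.01 in PMG+AL medium with 23 nL pinned compound. Grown 24 h at 30 degrees; viability read by BacTiter-Glo luminescence after 5 min.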
Sm TGR inh: S. mansoni TGR enzyme inhibition | Potency, µM (titrated, usually from 114 µM), for inactives: top-dose activity change, negative = inhibition, usual class: inhibitors | Q962Y6 | 360,000 tested, 3% active | purified TGR, DTNB reduction, TNB absorbance 405 nm; further: nearly all actives have a fitted effect of over 60% in size
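First, TGR (20 nM dispensed) and NADPH were mixed with compound. Second, a 15 min room-temperature incubation followed. Third, further NADPH and then DTNB were added to start the reaction. Finally, TNB absorbance was monitored kinetically.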
Tb PYK inh: blocks Trypanosoma brucei pyruvate kinase | Q57TT1 | TbPYK enzyme, Kinase-Glo Plus ATP luminescence, 45 min | Potency, µM (series often up to 76.8 µM), for inactives: at the top dose activity, negative = inhibition, most hits filed as inhibitors | 410,000 tested, 0.12% active | AID 624173; further: nearly all actives have a fitted effect of over 50% in size
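Enzyme and substrate buffer are dispensed first and compound is pin-transferred. ADP at 130 uM final then starts the reaction, which runs 45 min at room temperature. Detection reagent is added for 10 min before luminescence is imaged.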
LmPK inhibitor: blocks Leishmania mexicana pyruvate kinase activity. Q27686. purified LmPK, Kinase-Glo ATP luminescence, 1 h. Potency, µM (highest dose often 57.5 µM), without a hit: at the top dose activity change, negative = inhibition, hits mostly inhibitors. 290,000 tested, 0.37% active
Target sequence (Q27686 whole entry, looked up): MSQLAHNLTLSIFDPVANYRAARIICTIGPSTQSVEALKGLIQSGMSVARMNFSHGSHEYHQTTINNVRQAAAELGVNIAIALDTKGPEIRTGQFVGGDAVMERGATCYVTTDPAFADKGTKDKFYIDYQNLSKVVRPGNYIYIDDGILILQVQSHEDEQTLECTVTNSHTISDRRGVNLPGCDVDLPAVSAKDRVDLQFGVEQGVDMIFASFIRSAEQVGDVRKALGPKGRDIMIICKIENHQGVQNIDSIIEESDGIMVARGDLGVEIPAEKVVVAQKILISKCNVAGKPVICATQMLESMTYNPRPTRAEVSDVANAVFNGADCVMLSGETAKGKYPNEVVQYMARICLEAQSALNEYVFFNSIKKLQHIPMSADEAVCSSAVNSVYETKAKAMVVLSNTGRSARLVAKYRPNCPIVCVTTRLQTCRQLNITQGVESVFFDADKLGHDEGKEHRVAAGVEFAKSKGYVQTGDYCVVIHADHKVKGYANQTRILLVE
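Purified LmPK (0.1 nM) with 0.5 mM PEP and 0.1 mM ADP in imidazole buffer pH 7.2 with MgCl2/KCl, 1 h at room temperature. ATP formed was read by luciferase luminescence and normalized to no-enzyme and uninhibited controls.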
* hit, by the source's call; ? = inconclusive; nt = no result given; [ ] = dose if it differs, or a comment. The list is not random: actives were taken first. Their share in the collection is about 3%. Unless noted, the call rests on the fitted dose curve; in most records, active means well fitted curve in the direction sought with a large enough effect; inconclusive means small, poorly fitted or top-dose-only effect, or another doubt; inactive means no such curve, though single readings can be large; an effect the other way counts as inactive or inconclusive. On the % scale 0 is the no-effect control and ±100 the full control effect; potency means the concentration at half of the fitted maximal effect.

SMILES | RE007 growth inh | Sm TGR inh | Tb PYK inh | LmPK inhibitor
COCCCNC(=O)c1ccc(-c2nc(CS(=O)(=O)c3ccc(C)cc3)c(C)o2)cc1 | nt | 25µM* | 2% | nt
Cc1ccc(/C(N)=N/OC(=O)c2cccs2)cc1 | ? | -19% | 5% | ?
CCSC(=O)CCCCCCCCCCCO | 3.2µM* | -4% | -1% | 4%
Fc1cc(Br)ccc1NC(=S)Nc1ccccc1 | nt | 28µM* | -4% | 1%
CC(=O)n1cc(C(C[N+](=O)[O-])SCCN)c2ccccc21 (stereo not drawn) | ? | 8.9µM* | ? | 3%
CC[n+]1c(/C=C2/C=C(C)CC(C)(C)C2)sc2ccc(OC)cc21 | ? | 18µM* | -36% | -5%
COc1ccc(CN2CCN(c3ccccc3F)CC2)cc1O | 7% | 12% | 8% | 2%
NC(=O)c1ccccc1NC(=O)/C=C/c1cccc(Cl)c1 | -12%[3.69 µM] | 12% | nt | 0%
CCOC(=O)C1=C(C)OC(=Cc2ccccc2)C1=O | 1% | nt | -13% | nt
N=Cc1c(O)n(-c2cccc(Cl)c2)c(=O)[nH]c1=O | 3% | -1% | 6% | 0%
COc1ccc2c(=O)c3c(=O)n(Cc4ccco4)c(-c4ccccc4)nc3oc2c1 | 10% | 32µM* | -16% | 4%
CC(=O)c1cc(-c2ccccc2)n(CC(=O)NCc2ccccc2C)c1C | nt | 1% | 1% | nt
COCCCn1c(SCC(=O)Nc2ccc(NC(=O)c3ccco3)c(OC)c2)nc2ccccc2c1=O | 14% | 40µM* | 0% | 4%
CCS(=O)(=O)c1ncc(Cl)c(C(=O)NCc2ccccc2)n1 | nt | 32µM* | 2% | nt
O=[N+]([O-])c1ccc(/C=N/Nc2ncccc2[N+](=O)[O-])s1 | -21% | nt | -20% | nt
O=C1C2C3C=CC(C3=C(c3ccccc3)c3ccccc3)C2C(=O)N1Cc1ccccc1 (stereo not drawn) | ? | 7.9µM* | -10% | 10%
CN(/N=C/c1ccco1)C1=NS(=O)(=O)c2ccccc21 | 12% | 0% | -5% | 2%
O=C1CN(CC(=O)N2CCOCC2)c2ccccc2O1 | nt | 20µM* | nt | 3%
CCN1CCC[C@@H]1CNC(=O)c1cc(S(=O)(=O)CC)ccc1OC | nt | nt | 0% | nt
COc1ccc(NC(=O)/C(Cl)=C(/Cl)S(=O)(=O)Cc2ccccc2)cn1 | ? | 10µM* | -4% | -2%
CCCCNc1oc(-c2ccc(OC)cc2)nc1S(=O)(=O)c1ccccc1 | -8% | 32µM* | -1% | 10%
O=C(NC(=S)N1CCCc2ccccc21)c1ccco1 | 13% | 28µM* | 1% | 5%
CCc1c(C)c(C#N)c2nc3ccccc3n2c1Nc1c(C)n(C)n(-c2ccccc2)c1=O | -7% | -27% | -7% | -2%
Cc1c(Cl)c(-c2n[nH]c(=S)n2Cc2ccco2)nn1C | -6% | 5% | ? | ?
N#CCCCN1C(=O)C(=C(C#N)C#N)c2ccccc21 | -3% | 2.5µM* | -3% | 6%
SMILES | RE007 growth inh | Sm TGR inh | Tb PYK inh | LmPK inhibitor
CCOC(=O)c1ccc(N=Cc2c(O)c3ccccc3oc2=O)cc1 | -1% | -2% | -8% | 3%
CCOC(=O)C1=C(N)OC(C)=C(C#N)C1c1ccco1 (stereo not drawn) | -18% | -23% | -6% | -3%
Cc1[nH]n(-c2ccc([N+](=O)[O-])cc2)c(=O)c1C=NCCN1CCN(C(=O)c2ccccc2)CC1 | ? | -28% | -18% | 28µM*
CCCn1c(CC)nc([N+](=O)[O-])c1Sc1ccc(F)cc1 | -6% | 45µM* | 1% | 1%
COc1ccc2[nH]c(=O)c(CN(Cc3cccs3)Cc3nnnn3Cc3ccccc3)cc2c1 | -6%[3.69 µM] | 0% | nt | 5%
CCOC(=O)/C=c1\s/c(=C(\C#N)C(N)=O)n(-c2ccccc2)c1=O | 25% | 10µM* | -7% | -3%
O=C(c1ccc(S(=O)(=O)Cc2ccccc2F)c([N+](=O)[O-])c1)N1CCCC1 | -10% | 10µM* | 2% | 14%
CCOC(=O)c1[nH]c(Cc2[nH]c(C(=O)OCC)c(C)c2CCC(=O)OC)c(CCC(=O)OC)c1C | -7% | 7.9µM* | 6% | -2%
COc1ncc2nc(-c3cccs3)c(=O)n(-c3ccccc3)c2n1 | nt | nt | 1% | nt
COc1cc(/C=C2/NC(=O)N(Cc3ccccc3F)C2=O)cc(OC)c1O | 6% | 14µM* | ? | 6%
COc1cccc(NC2c3ccccc3C(=O)N2Cc2ccco2)c1 (stereo not drawn) | 7% | 40µM* | -13% | 7%
N#Cc1cccc(N=c2ssnc2Cl)c1 | -24% | 45% | 18µM* | -23%
O=c1c(-c2cc(F)cc(F)c2)nc2cncnc2n1Cc1ccc(F)cc1 | nt | nt | 4% | nt
CN(C)c1ccc(C=C(C#N)C#N)cc1 | 4% | -10% | -7% | -1%
Nc1nc(Nc2ccccc2)nc2ccccc12 | ? | 2% | -23% | 16µM*
CCOC(=O)N1CCC(Nc2c(-c3ccc(C)cc3)c(=O)c2=O)CC1 | -12% | -7% | -6% | 9%
CC(C)C(OC(=O)c1cccs1)C(=O)NCc1ccco1 (stereo not drawn) | 9% | 35µM* | -3% | -8%
C#Cc1ccc([C@@H]2C=C(C(=O)O)O[C@H](OCc3ccc(CO)cc3)C2)cc1 | 0% | 35µM* | 6% | -2%
CC1(C(=O)NS(=O)(=O)c2cccc(C#N)c2)CCN1C(=O)CCc1ccccc1 (stereo not drawn) | 16% | nt | -1% | nt
C/C(=N\NC(=O)c1ccc(CSc2nc(C)cc(C)n2)cc1)c1ccco1 | 4% | 45µM* | -1% | 3%
N#Cc1c(NC(=O)c2ccccc2)sc2c1CCCCC2 | 5% | -4% | -2% | -8%
Cc1ccccc1CS(=O)(=O)c1ccc(C(=O)N2CCOCC2)cc1[N+](=O)[O-] | -1% | ? | -6% | 1%
COc1ccc(C(C)=O)cc1COC(=O)CCCN1C(=O)c2ccccc2C1=O | -11% | 8.9µM* | -3% | 1%
Cn1c(SCC(=O)Nc2cc(Cl)cc(Cl)c2)nnc1-c1ccc2nonc2c1 | 3% | 18µM* | 2% | 8%
Cn1c2cc(B(O)O)sc2c2cnn(Cc3c(F)cccc3Cl)c(=O)c21 | nt | 2% | nt | nt
CCn1nnc2cc(C(=O)Nc3cc(C)ccc3C)ccc21 | nt | 7% | 3% | nt
O=C(c1ccco1)N1CCN(Cc2cc(=O)oc3cc(O)ccc23)CC1 | -11% | 45µM* | -4% | nt

Compound activity (PubChem BioAssay)
